In one assay the target is Albumin (Bos taurus) (UniProt P02769). As to the kind of experiment: compounds binding labelled BSA control protein – biochemical, small-molecule microarray, Alexa647 label, 635/667 nm fluorescence, artefact control for SMM control protein annotation, profiling panel (AID 1118).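 Note: score merges 667 nm emission intensity and signal-to-noise per printed compound spot.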 Conditions: BSA-A647 binding, fluorescence 635 nm, higher = more signal.
Assay [1] in a line: probe aXIP binding to arrayed compounds – biochemical, NeuroSMM set, 635/667 nm fluorescence, primary screen (AID 1119).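 Note: probe is the protein aXip251-270 applied at 1 µg/mL to compound-printed slides; binding of probe to printed compounds measured as 667 nm fluorescence plus signal to noise.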 Conditions: small-molecule microarray, higher = more signal, called active from +8 up or from −8 down.
A short description of assay [2]: probe aNOTCH3 binding on compound microarray – biochemical, small-molecule microarray, 635/667 nm fluorescence, primary screen (AID 1120).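 Note: probe is a biotin-tagged antibody raised against NOTCH3 rather than NOTCH3 protein; score merges spot fluorescence near 667 nm with spot signal to noise.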 Conditions: higher = more signal.
Assay [3] in a line: probe aNOTCH2 binding on compound microarray – biochemical, small-molecule microarray, 635/667 nm fluorescence, primary screen (AID 1121).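 Note: score merges feature fluorescence read at 667 nm with its signal to noise.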 Conditions: higher = more signal.
For assay [4], the target named is Carbonic anhydrase 2 (Homo sapiens) (UniProt P00918). As to the kind of experiment: compounds binding carbonic anhydrase 2 – biochemical, small-molecule microarray, Alexa647-labelled CAII, profiling panel (AID 1122). Conditions: CAII-A647 binding fluorescence, higher = more signal.
Assay [5] in a line: COS7 lysate on small-molecule microarray, probe aHis, 635 nm (AID 1123).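 Note: z-score combines 667nm fluorescence intensity with signal-to-noise per printed compound spot.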 Conditions: COS7 cell lysate, fluorescence, higher = more signal.
Assay [6] in a line: probe aLAP1 signal on lysate-treated microarray – cell lysate, small-molecule microarray, COS7 lysate, primary screen (AID 1124).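 Note: lysate comes from COS7 cells expressing LAP1 and is applied at 0.3 µg/mL; score merges spot fluorescence near 667 nm with signal-to-noise over triplicate slides.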 Conditions: probe aLAP1, fluorescence, higher = more signal.
Another assay deals with Sam68 (KHDRBS1). As to the kind of experiment: compounds binding KHDRBS1 protein – biochemical, small-molecule microarray, 635 nm fluorescence, primary screen (AID 1125).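 Note: score merges 667 nm channel intensity with signal to noise over triplicate slides.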 Conditions: higher = more signal.
Assay [7] deals with Chordin-like protein 2 (CHRDL2). As to the kind of experiment: compounds binding chordin-like 2 – biochemical, small-molecule microarray, 635 nm fluorescence, primary screen (AID 1126).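 Note: printed compound slides probed with Chrdl2 protein at 4 µg/mL for 1 h at 4 C; score merges 667 nm emission intensity with signal to noise over three replicate slides.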 The settings on record: fluorescence 635 nm, higher = more signal.
Assay [8] deals with Concanavalin-A (Canavalia ensiformis) (UniProt P02866). Kind of assay: compounds binding concanavalin A lectin – biochemical, small-molecule microarray, Alexa647 label, 635 nm, artefact control for SMM control protein annotation, primary screen (AID 1127).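 Note: z combines 667 nm emission intensity with signal-to-noise across three replicate slides.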 The settings on record: ConA-A647 binding fluorescence, higher = more signal.
The nature of assay [9]: compounds binding Alexa647 anti-His antibody – biochemical, small-molecule microarray, 635 nm fluorescence, artefact control for SMM control protein annotation, primary screen (AID 1128).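 Note: score merges feature fluorescence with signal-to-noise for each printed compound spot.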 The settings on record: higher = more signal.
The subject of assay [10] is Human papillomavirus type 1a E7 protein (residues 1-88). As to the kind of experiment: HPV1a E7 small-molecule binders, primary screen, biochemical, small-molecule microarray, residues 1-88, 635 nm (AID 1129). The settings on record: small-molecule microarray binding, fluorescence 635 nm; higher = more signal.
Assay [11] addresses Focal adhesion kinase 1 (Homo sapiens) (UniProt Q05397). Kind of assay: PTK2 protein binding on printed compound slides – biochemical, small-molecule microarray, 635/667 nm fluorescence, BSA, DTT, primary screen (AID 1130).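 Note: composite of spot emission at 667 nm and signal to noise over triplicate slides.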 Conditions: 635 nm fluorescence, higher = more signal.
Assay [12] relates to Fibrinogen (Alexa647-labelled). As to the kind of experiment: Alexa647-fibrinogen binding to printed small molecules – biochemical, small-molecule microarray, 635/667 nm fluorescence, artefact control for SMM control-protein annotation, profiling panel (AID 1131).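 Note: z-score merges 667 nm fluorescence with per-spot signal-to-noise over triplicate slides.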 Conditions: fibrinogen-A647 binding fluorescence, higher = more signal.
In assay [13] the target is Follistatin (Homo sapiens) (UniProt P19883). As to the kind of experiment: FST protein binding to printed compounds – biochemical, small-molecule microarray, 635/667 nm fluorescence, primary screen (AID 1132). Conditions: 635 nm fluorescence, higher = more signal.
Assay [14] addresses Fibroblast growth factor 2 (Homo sapiens) (UniProt P09038). As to the kind of experiment: basic fibroblast growth factor binding to printed compounds – biochemical, small-molecule microarray, 635/667 nm fluorescence, primary screen (AID 1133). The settings on record: FGF2, fluorescence 635/667, higher = more signal.
Assay [15] in a line: JC-1 mitochondrial potential readout, lung cancer cells – cell-based, A549, JC-1 fluorescence, basal, 24 h, 100 nL, profiling panel (AID 1138).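 Note: A549 lung adenocarcinoma cells under basal conditions with no added stimulus; test concentration not given here.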 Conditions: higher = more signal.
Another assay deals with Lefty1. As to the kind of experiment: Lefty1 protein binding to printed compounds – biochemical, small-molecule microarray, 635/667 nm fluorescence, primary screen (AID 1139). Conditions: fluorescence 635/667, higher = more signal.
Assay [16] concerns wheat germ agglutinin (Triticum aestivum), Alexa647-labelled. As to the kind of experiment: Alexa647-WGA lectin binding to printed small molecules – biochemical, small-molecule microarray, 635/667 nm fluorescence, artefact control for SMM control-protein annotation, profiling panel (AID 1140).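 Note: score merges 667 nm feature emission with signal to noise over triplicate slides.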 Conditions: WGA-A647 binding, 635 nm fluorescence, higher = more signal.
For assay [17], the target named is Luciferin 4-monooxygenase (Photinus pyralis) (UniProt P08659). Kind of assay: inhibition of purified Photinus pyralis luciferase – biochemical, luminescence, purified enzyme, 2006 set, primary screen (AID 1141).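 Note: cell-free assay with purified firefly luciferase at 100 ng per well in PBS; test concentration not given here.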 Conditions: purified firefly luciferase, SteadyGlo luminescence, 30 min; higher = more signal, called active from +8 up or from −8 down.

This note sets out measurements from PubChem BioAssay.

The source made the active and inactive calls.

Chain of Follistatin (Homo sapiens) (P19883 whole entry, looked up): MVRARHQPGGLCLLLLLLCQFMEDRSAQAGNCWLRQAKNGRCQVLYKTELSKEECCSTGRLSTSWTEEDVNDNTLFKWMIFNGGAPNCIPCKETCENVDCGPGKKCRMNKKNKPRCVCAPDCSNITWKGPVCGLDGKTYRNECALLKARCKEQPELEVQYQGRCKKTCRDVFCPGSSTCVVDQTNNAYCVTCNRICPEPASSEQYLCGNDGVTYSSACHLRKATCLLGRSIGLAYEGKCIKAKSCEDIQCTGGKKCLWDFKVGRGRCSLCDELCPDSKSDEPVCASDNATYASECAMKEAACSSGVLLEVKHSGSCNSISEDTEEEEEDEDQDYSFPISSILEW
Chain of Concanavalin-A (Canavalia ensiformis) (P02866 whole entry, looked up): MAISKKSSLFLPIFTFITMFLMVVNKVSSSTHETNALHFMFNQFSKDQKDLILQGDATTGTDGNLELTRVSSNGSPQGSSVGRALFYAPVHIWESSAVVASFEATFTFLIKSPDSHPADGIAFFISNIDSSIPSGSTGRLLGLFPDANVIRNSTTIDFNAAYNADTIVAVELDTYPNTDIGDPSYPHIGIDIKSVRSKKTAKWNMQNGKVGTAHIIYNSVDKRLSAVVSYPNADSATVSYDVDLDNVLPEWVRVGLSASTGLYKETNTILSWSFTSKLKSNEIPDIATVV
Chain of Focal adhesion kinase 1 (Homo sapiens) (Q05397 whole entry, looked up): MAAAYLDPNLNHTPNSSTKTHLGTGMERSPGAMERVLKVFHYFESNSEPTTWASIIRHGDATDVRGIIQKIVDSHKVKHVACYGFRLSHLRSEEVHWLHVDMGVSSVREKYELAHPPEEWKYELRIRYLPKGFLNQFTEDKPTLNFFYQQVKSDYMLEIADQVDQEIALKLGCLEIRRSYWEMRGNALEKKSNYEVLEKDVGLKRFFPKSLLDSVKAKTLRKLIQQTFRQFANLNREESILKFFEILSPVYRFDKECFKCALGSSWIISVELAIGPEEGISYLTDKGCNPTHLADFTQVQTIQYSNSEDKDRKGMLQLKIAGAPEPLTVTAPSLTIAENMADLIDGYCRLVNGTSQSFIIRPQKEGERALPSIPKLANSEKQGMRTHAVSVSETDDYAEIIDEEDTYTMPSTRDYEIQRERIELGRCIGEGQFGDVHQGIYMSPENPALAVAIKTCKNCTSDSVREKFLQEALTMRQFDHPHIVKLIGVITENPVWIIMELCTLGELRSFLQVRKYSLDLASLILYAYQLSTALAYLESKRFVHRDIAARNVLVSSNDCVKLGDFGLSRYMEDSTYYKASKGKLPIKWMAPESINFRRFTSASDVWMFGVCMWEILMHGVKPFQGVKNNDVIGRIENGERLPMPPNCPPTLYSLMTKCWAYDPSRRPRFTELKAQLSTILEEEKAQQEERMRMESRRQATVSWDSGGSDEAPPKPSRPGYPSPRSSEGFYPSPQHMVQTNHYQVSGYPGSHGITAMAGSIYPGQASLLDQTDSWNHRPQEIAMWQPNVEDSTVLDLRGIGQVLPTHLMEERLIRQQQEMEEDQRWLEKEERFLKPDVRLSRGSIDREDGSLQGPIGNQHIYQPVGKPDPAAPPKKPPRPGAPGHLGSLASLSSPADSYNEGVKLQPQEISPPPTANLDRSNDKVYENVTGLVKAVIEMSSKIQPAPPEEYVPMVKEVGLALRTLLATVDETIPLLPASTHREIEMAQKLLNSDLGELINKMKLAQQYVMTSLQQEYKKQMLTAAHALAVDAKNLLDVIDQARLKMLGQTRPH
Chain of Luciferin 4-monooxygenase (Photinus pyralis) (P08659 whole entry, looked up): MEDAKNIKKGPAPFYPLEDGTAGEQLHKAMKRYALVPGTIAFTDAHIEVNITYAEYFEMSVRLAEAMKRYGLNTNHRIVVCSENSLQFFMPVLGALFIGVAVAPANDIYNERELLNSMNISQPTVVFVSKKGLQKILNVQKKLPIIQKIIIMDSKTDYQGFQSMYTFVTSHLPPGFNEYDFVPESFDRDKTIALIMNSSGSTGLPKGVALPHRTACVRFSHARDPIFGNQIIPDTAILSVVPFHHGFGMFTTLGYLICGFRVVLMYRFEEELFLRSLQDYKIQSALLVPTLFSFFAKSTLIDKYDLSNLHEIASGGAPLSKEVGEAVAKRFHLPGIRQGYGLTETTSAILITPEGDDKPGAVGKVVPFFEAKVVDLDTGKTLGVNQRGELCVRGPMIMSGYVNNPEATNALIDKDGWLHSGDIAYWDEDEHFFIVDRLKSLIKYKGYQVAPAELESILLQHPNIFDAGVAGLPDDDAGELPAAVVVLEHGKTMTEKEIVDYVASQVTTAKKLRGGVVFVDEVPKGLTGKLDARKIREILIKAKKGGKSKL
Chain of Albumin (Bos taurus) (P02769 whole entry, looked up): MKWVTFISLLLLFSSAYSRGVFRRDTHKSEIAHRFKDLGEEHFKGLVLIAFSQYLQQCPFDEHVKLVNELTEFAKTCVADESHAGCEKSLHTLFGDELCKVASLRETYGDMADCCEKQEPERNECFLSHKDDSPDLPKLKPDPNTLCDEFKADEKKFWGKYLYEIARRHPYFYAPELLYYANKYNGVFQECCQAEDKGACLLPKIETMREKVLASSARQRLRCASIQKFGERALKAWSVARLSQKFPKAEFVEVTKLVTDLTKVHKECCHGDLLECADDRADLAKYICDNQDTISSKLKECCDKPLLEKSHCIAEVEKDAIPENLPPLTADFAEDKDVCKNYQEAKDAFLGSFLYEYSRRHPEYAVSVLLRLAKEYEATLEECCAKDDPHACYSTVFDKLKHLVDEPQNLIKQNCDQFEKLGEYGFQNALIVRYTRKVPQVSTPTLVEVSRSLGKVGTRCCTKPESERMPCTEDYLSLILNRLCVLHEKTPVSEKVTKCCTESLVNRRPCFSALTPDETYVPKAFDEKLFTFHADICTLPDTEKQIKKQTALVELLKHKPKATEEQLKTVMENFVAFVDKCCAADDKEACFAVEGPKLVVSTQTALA
Chain of Fibroblast growth factor 2 (Homo sapiens) (P09038 whole entry, looked up): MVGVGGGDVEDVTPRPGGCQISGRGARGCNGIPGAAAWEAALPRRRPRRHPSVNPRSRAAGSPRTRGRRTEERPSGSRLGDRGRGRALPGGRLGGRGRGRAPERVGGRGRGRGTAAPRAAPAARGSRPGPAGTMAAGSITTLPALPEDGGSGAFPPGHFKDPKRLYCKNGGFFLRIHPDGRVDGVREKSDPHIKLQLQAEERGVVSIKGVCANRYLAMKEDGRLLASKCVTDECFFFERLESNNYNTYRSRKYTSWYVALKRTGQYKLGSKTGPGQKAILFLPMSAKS

For the compound `COC(=O)[C@@]1(Cc2ccccc2CN=[N+]=[N-])N=C(c2ccc(OCCCO)cc2)O[C@H]1c1ccccc1`, the composite z-score was determined as 0.0186 with Albumin (Bos taurus); 0.177 in assay [2]; 0.0919 in [3]; 0.645 in assay [4]; 2.52 in assay [5]; 0.717 in assay [6]. The composite z-score amounted to 0.711 in the assay with Sam68 (KHDRBS1); 0.4 in assay [7]; 0.686 in assay [8]; 2.5 in assay [9]; 0.942 in [10]; 0.32 in assay [11]. For the same compound, the composite z-score in assay [12] was 0.191; in assay [13] it was 1.21; in [14] it was 0.255; in the assay on Lefty1, 0.143; in assay [16], 0.255. Also, the composite Z-score in [1] was 0.951 (inactive). Also, the z-score in [15] is -0.734; in assay [17], -2.03 (inactive).

Regarding `C[C@@]12COC[C@]13C=C(Br)[C@H](C2)[C@@]1(CO1)C3=O`, the composite z-score with Albumin (Bos taurus) is -0.717; in assay [2], -0.315; in assay [3], -0.124; in [4] it was -0.643; in assay [5], -0.47; in assay [6], 0. In addition, the composite z-score in the assay on Sam68 (KHDRBS1) was -1.91; in assay [7] it was -0.211; in assay [8], -0.858; in [9], 0.0359; in assay [10] it was -1.59; in [11], -0.306. Further, the composite z-score in [12] is -0.376; in assay [13], -0.222; in assay [14], -0.757; in the assay with Lefty1, -0.0487; in [16], -0.388. The composite Z-score in [1] was 0.112 (inactive). Moreover, the z-score is 1.02 in assay [15] and 0.198 (inactive) in assay [17].

For the compound `[N-]=[N+]=Nc1ccccc1C[C@]1(C(=O)NCc2ccccc2)COC(c2ccc(OCCCO)cc2)=N1`, the composite z-score in the assay with Albumin (Bos taurus) is 0.784; in assay [2] it was 0.0945; in assay [3], -0.0859; in assay [4], 0.383; in assay [5], 2.52; in assay [6], 0.171. Besides, the composite z-score in the assay with Sam68 (KHDRBS1) was 1.3; in assay [7], -0.362; in assay [8] it was 0.995; in assay [9] it was 1.39; in [10], 1.2; in [11], 0.467. In addition, the composite z-score in assay [12] came to 0.963; in assay [13], 1.16; in assay [14] it was 0.17; in the assay on Lefty1 it was 0.556; in assay [16], 1.14. The composite Z-score in assay [1] is -0.135 (inactive). Further, the z-score is 1.85 in assay [15] and -5.16 (inactive) in [17].

Regarding `O=C1C2C=CC(C(O)C=Cc3ccc([N+](=O)[O-])cc3)N(Nc3ccccc3)C2C(=O)N1c1ccccc1` (stereo not given), the composite z-score is 0.859 with Albumin (Bos taurus); 0.346 in [2]; 0.0167 in assay [3]; 0.713 in assay [4]; 2.05 in assay [5]; 0.276 in [6]. Further, the composite z-score with Sam68 (KHDRBS1) was 1.24; in assay [7] it was -0.0982; in assay [8], 1.1; in assay [9], 0.185; in [10] it was 1.2; in assay [11], 0.0142. Moreover, the composite z-score was 1.02 in [12]; 1.24 in assay [13]; 0.0395 in assay [14]; 0.416 with Lefty1; 0.932 in assay [16]. In assay [1], the composite Z-score is 0.075 (inactive). Besides, the z-score in assay [15] is -0.0492; in assay [17] it was -1.65 (inactive).

`CCOC(=O)C1=C[C@@H](C(C)(C)C)N(S(=O)(=O)c2ccc(C)cc2)[C@H]1c1ccccc1`: the composite z-score was 0.907 in the assay with Albumin (Bos taurus); 0.176 in assay [2]; -0.0836 in assay [3]; 0.343 in assay [4]; 0.29 in assay [5]; 0.931 in assay [6]. The composite z-score is 1.31 in the assay with Sam68 (KHDRBS1); -0.196 in assay [7]; 0.94 in assay [8]; 0.761 in assay [9]; 1.16 in assay [10]; 0.329 in assay [11]. For the same compound, the composite z-score stood at 0.706 in assay [12]; 1.11 in assay [13]; 0.136 in assay [14]; 0.523 in the assay with Lefty1; 1.09 in [16]. In addition, the composite Z-score in assay [1] was 0.265 (inactive). Moreover, the z-score in assay [15] was 2.21; in [17], 0.756 (inactive).
